From PubChem BioAssay
TDP1 cell noCPT: qHTS for Inhibitors of human tyrosyl-DNA phosphodiesterase 1 (TDP1): qHTS in cells in absence of CPT; DT40 Tdp1-/- hTDP1 cells, no CPT, ATP luminescence, 48 h; actives 15% (n = 420,000); Potency, µM (series often up to 46.2 µM), for the others: at the highest dose activity change, negative = growth inhibition, most hits filed as inhibitors; further: potency means the concentration at half of the fitted maximal effect; nearly all actives have a fitted effect of over 55% in size
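A cellular qHTS used chicken DT40 cells lacking endogenous Tdp1 but carrying stably transfected human TDP1. Compounds were applied without camptothecin, and cell growth kinetics were judged by ATP-dependent luminescence after ≥48 hr.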
IL1B secr inh: inhibitors of inflammasome signaling (IL-1 beta secretion); THP-1 LPS/ATP IL-1B secretion, AlphaLISA, 16 h; active compounds read low; activity change, % at 57.5 µM; AID 743279; actives 4.7% (n = 360,000); in the data active means activity change below about -50%; inconclusive means mostly about -30% to -49%
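Secreted IL-1B measured by AlphaLISA bead assay after 16 h compound exposure of THP-1 cells; compounds (final up to 57.5 uM) added 1 h before LPS (250 ng/mL) and ATP (1.25 mM) stimulation; lower signal means less secretion.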
ELG1 DNA repair: blocks ELG1-dependent DNA repair in HEK293T cells | actives 2.3% (n = 330,000) | AID 504467 | HEK293T ELG1-luciferase reporter, luminescence, 16 h; DNA damage induced by 5-fluorouridine | Potency, µM (top dose mostly 46.1 µM), for the others: at the top dose activity change, negative = inhibition, hits mostly inhibitors; further: potency means the concentration at half of the fitted maximal effect; nearly all actives have a fitted effect of over 55% in size
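Quantitative HTS, concentration-response format. 2,000 cells/well co-treated with 5-fluorouridine and compound, 16 hr in 5% CO2 at 37 °C; ONE-Glo luminescence read after 30 min.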
RORg inh: inhibitors of mouse ROR gamma transcriptional activity | P51450 | Drosophila S2 Gal4-RORgamma UAS-luciferase reporter, 20 h | Potency, µM (titrated, usually from 53.6 µM), without a hit: at the highest dose activity change, negative = inhibition, hits mostly inhibitors | actives 5.4% (n = 310,000); further: potency means the concentration at half of the fitted maximal effect; nearly all actives have a fitted effect of over 60% in size
Target sequence (P51450 whole entry, looked up, the tested form may be a part): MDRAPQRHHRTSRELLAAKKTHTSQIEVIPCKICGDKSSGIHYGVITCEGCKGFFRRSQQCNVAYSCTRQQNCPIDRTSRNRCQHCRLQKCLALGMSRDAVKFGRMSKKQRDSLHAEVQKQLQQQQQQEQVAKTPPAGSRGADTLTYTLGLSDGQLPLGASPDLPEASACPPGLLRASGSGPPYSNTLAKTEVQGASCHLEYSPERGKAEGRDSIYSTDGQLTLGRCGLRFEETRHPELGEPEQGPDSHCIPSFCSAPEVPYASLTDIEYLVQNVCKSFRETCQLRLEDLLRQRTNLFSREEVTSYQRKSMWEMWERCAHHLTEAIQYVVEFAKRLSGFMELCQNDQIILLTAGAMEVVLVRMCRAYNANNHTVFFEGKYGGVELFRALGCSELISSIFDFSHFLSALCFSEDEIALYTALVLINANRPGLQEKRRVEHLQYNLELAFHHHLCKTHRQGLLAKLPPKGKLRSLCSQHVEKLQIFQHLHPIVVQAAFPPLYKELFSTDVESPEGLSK
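Compounds are pin-transferred onto Drosophila Schneider cells expressing a copper-inducible Gal4–ROR gamma transactivation domain fusion. After 1 hr, copper sulfate is added to 700 uM final; luciferase is read 20 hr later.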
Gal4-VP16 FLuc: Gal4-VP16 reporter inhibition counter-screen; Drosophila S2 Gal4-VP16 UAS-luciferase, luminescence, 20 h; actives 3.5% (n = 310,000); Potency, µM (titrated, usually from 53.6 µM), for the others: at the top dose activity, negative = inhibition, most hits filed as inhibitors;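 further: Gal4-VP16 expression switched on by copper sulfate through the metallothionein promoter; potency means the concentration at half of the fitted maximal effect; nearly all actives have a fitted effect of over 50% in size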
DT40 TDP1 CPT: DT40-hTDP1 cell growth loss with CPT; AID 686979; Potency, µM (series often up to 46.2 µM), for the others: at the highest dose activity change, negative = growth inhibition, usual class: inhibitors; chicken DT40 Tdp1-/-;hTDP1 cells + 20 nM CPT, ATP luminescence, 48 h; actives 12% (n = 420,000); further: potency means the concentration at half of the fitted maximal effect; nearly all actives have a fitted effect of over 55% in size
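Chicken DT40 Tdp1-/- cells stably complemented with human TDP1 were seeded at 400 cells/well in medium containing 20 nM camptothecin, exposed to pin-transferred compounds, and grown at 37 °C for at least 48 hr. Viability was read as ATP luminescence.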
* marks the source's active call; other numbers are inactive results; u = inconclusive; x = no result shown; [ ] = dose if it differs, or a comment. Compounds with a hit are over-represented: about 21% of the library has one in this group of screens. Unless noted, the call rests on the fitted dose curve; in most records, active means well fitted curve in the direction sought with a large enough effect; inconclusive means small, poorly fitted or top-dose-only effect, or another doubt; inactive means no such curve, though single readings can be large; an effect the other way counts as inactive or inconclusive. On the % scale 0 is the no-effect control and ±100 the full control effect.

SMILES	TDP1 cell noCPT	IL1B secr inh	ELG1 DNA repair	RORg inh	Gal4-VP16 FLuc	DT40 TDP1 CPT
CCOc1cc2[nH]c(=S)n(CCc3ccc(OC)c(OC)c3)c(=O)c2cc1OCC	u	0	-4%	14%	1%	u
COc1ccc(/C=C(\NC(=O)c2ccccc2)C(=O)N/N=C/c2ccncc2)cc1	-13%	-7	-1%	30%	-1%	-4%
OCC1OC(n2ccc3c2ncn2ncnc32)C(O)C1O (stereo unspecified)	0.46µM*	66	x	x	x	0.37µM*
COc1ccc(NC(=O)Nc2cccs2)cc1OC	-17%	-8	u	10%	9%	-20%
CN1CCSc2ccc(C(=O)NCc3cccc(Br)c3)cc21	-22%	-24	-1%	16%	1%	5%
COc1cc(/C=C2\SC(N)=NC2=O)cc(Cl)c1O	u	8	-9%	-4%	-3%	-24%
CC(=O)NC(=S)Nc1cc(C(F)(F)F)ccc1N1CCOCC1	u	-61*	-23%	13µM*	u	-7%
COc1ccc(/C=N/NC(=O)c2nc(-c3ccccc3)n(-c3ccccc3)n2)cc1OC	u	-12	13µM*	11%	-12%	u
Oc1ccc(-c2nc3ccccc3s2)cc1	-16%	14	u	u	u	u
Cc1csc2nc(-c3ccc(NS(=O)(=O)c4cccc(F)c4)cc3)cn12	16µM*	x	x	x	x	u
COc1ccc(C)cc1N=Nc1ccc(O)c2ncccc12	2.6µM*	-10	u	0.79µM*	0.63µM*	3.3µM*
O=C(N[C@H]1CCC(=O)N([C@H](CSc2ccccc2)Cc2ccccc2)CC1)OCc1ccccc1	20µM*	-22	u	11%	-3%	u
COc1ccc([C@H]2CC(=O)C=C(c3ccc(-c4ccccc4)c(F)c3)C2)cc1	-3%	6	u	x	x	-16%
CCC(CC)C(C(=O)NCc1ccccc1)N1CCN(C(=O)C2CCCO2)CC1 (stereo unspecified)	-7%	10	x	x	x	-19%
O=c1[nH]c(C2CCN(S(=O)(=O)c3cccc(C(F)(F)F)c3)CC2)nc2c1nnn2Cc1cccc(F)c1	21µM*	-68*	-5%	-11%	u	18µM*
O=S(=O)(c1cccc(F)c1)N1CCC(Oc2ccc(-n3cnnn3)cc2)CC1	15µM*	x	x	x	x	16µM*
COc1ccccc1Nc1cc(C(=O)N2CCc3ccccc3C2)c2ccccc2n1	x	x	u	15%	-8%	x
CCOc1ccc(C(=O)NNC(=O)CN2C(=O)C3CC=CCC3C2=O)cc1OC (stereo unspecified)	-8%	2	20%	x	x	5%
CC(C)C[C@H]1CN([C@@H](Cc2ccc(O)cc2)CN2CCC[C@@H]2CN2C(=S)NC[C@@H]2Cc2ccccc2)C(=S)N1CCc1ccccc1	6.5µM*	-27	x	x	x	6.5µM*
CS(=O)(=O)c1cccc(C(=O)Nc2ccc(S(=O)(=O)N3CCCCC3)cc2)c1	18µM*	11	u	x	x	10µM*
Cc1c(C(=O)C(=O)N2CC=C(c3ccccc3)CC2)c2ccccc2n1C	2.6µM*	33	-13%	u	3%	2.9µM*
O=C(CSc1ccccn1)N1CCN(c2ncc(C(F)(F)F)cc2Cl)CC1	16µM*	-8	u	u	-9%	u
CCC1CN(CCNC(=O)c2ccc3c(c2)OCCO3)Cc2cc(OC)ccc2O1 (stereo unspecified)	-25%	x	x	x	x	9%[9.04 µM]
CC(C)C1=CC2=CCC3[C@@](C)(CCC[C@@]3(C)C(=O)O)C2CC1 (stereo partly specified)	-7%	x	x	u	-18%	6%
CN(CC(=O)Nc1cccc(F)c1)C(=O)c1ccc2c(c1)CC(c1ccccc1)OC2=O (stereo unspecified)	5.2µM*	-13	u	x	x	8.2µM*
SMILES	TDP1 cell noCPT	IL1B secr inh	ELG1 DNA repair	RORg inh	Gal4-VP16 FLuc	DT40 TDP1 CPT
COc1cc(/C=C/C(=O)OCC(=O)Nc2cc(S(=O)(=O)N3CCOCC3)ccc2Cl)cc(OC)c1OC	u	-26	18µM*	x	x	u
Cc1cccc(C)c1NC(=O)CN(C)C(=O)c1cccc(S(=O)(=O)N2CCN(c3ccc(F)cc3)CC2)c1	7.3µM*	-19	-21%	x	x	12µM*
CCNc1ccc(C(=O)OCC(=O)N2CCCC2)cc1[N+](=O)[O-]	u	9	9%	7%	10%	u
COc1ccc(-c2nnc(SCC(=O)Nc3ccccc3OC)o2)cc1	-28%	-1	u	-3%	0%	u
CCCC[C@@H]1C[C@H]1C(NC(=O)Cc1ccccc1)c1ccc(Cl)cc1 (stereo partly specified)	x	x	x	-22%	0%	x
CC1(C)O[C@@H]2[C@H](O1)[C@@H](COS(=O)(=O)O)O[C@H]2n1c(=S)[nH]c2c(=O)[nH]c(N)nc21	-7%	14	13%	x	x	2%
Cn1nc(-c2ccccc2)cc1NC(=O)c1ccc(Cl)cc1	-18%	-15	18%	x	x	-30%
Cc1cc(C(=O)NCC2CCC3(CCN(Cc4ccc(F)cc4)CC3)O2)n(C)n1 (stereo unspecified)	u	x	x	x	x	-4%[9.04 µM]
Cc1onc(-c2ccccc2)c1C(=O)N/N=C/c1cccs1	u	-2	0%	u	u	-4%
COc1ccc(OC)c(C(C(=O)NCc2ccco2)N(C(=O)Cn2nnc3ccccc32)C2CC2)c1 (stereo unspecified)	16µM*	0	-11%	14%	-2%	13µM*
COc1ccc(N2CCN(C(=O)[C@@H](NC(=O)c3ccccc3Cl)C(C)C)CC2)cc1	u	0	-2%	16%	0%	u
N/C(=N\OC(=O)c1cc(-c2ccccc2)nc2ccccc12)c1ccccn1	12µM*	-26	18µM*	1%	-7%	13µM*
CC(C)C[C@H]1CNC(=O)C(=O)N1CC1CCN(CCc2ccc(-c3ccccc3)cc2)CC1	-18%	-67*	x	x	x	-23%
O=C1[C@H](Cc2ccccc2)NCC=CC[C@H](c2ccc(Cl)cc2)N1Cc1ccc(Cl)cc1	16µM*	-66*	x	x	x	23µM*
CCCc1nnc(NC(=O)c2oc3ccccc3c2COCC)s1	u	6	-12%	x	x	-11%
CN1CCN(c2nc3ccccc3nc2NS(=O)(=O)c2ccc(Br)cc2)CC1	-28%	-27	2%	x	x	-2%
CC[C@]12c3[nH]c4ccccc4c3CCN1C(=O)C(CC(=O)NCc1cccc(C(F)(F)F)c1)C[C@@H]2C(=O)N1CCN(C(=O)c2ccco2)CC1 (stereo partly specified)	u	-52*	u	x	x	18µM*
COc1cc(/C=N/Nc2nc(C)nc3c2cnn3-c2ccccc2)ccc1O	2.9µM*	-100*	16µM*	4%	-6%	2.9µM*
CCN(CC)CCNC(=O)c1ccc(Cl)c(S(=O)(=O)Nc2ccc(Cl)cc2)c1	-3%	-9	3%	u	20µM*	-12%
